PglD inh – C. jejuni PglD acetyltransferase inhibitors, primary screen, biochemical, DTNB colorimetric, single point | UDP-N-acetylbacillosamine N-acetyltransferase PglD (Campylobacter jejuni) | purified PglD enzyme, DTNB colorimetric CoA detection | inhibition, % at 12.5 µM | 360,000 compounds, 0.098% hits | AID 602405, 2012; in the data active = inhibition above about 16%, passing the limit was not always enough
PvdQ acylase – P. aeruginosa PvdQ acylase inhibitors, primary screen, biochemical, fluorescence, plate reader and imaging, single point; 340,000 compounds, 0.063% hits; inhibition, % at 10 µM; purified PvdQ acylase; in the data active = inhibition above about 30%, passing the limit was not always enough;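 also: 0% = vehicle neutral wells and 100% = reference inhibitor wells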
FGF22 binding-1 – binders of human FGF22 protein, primary screen, FGF22 synaptogenesis inhibitor project, biophysical, thermal shift, single point; Fibroblast growth factor 22 (Homo sapiens), Q9HCT0; recombinant FGF22 thermal shift, SYPRO orange fluorescence; percent of sucrose octasulfate shift, DMSO zero; activity (Tm shift, normalised), % at 9.99 µM; 340,000 compounds, 1.5% hits; AID 651658, 2012;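 active = mean Tm shift, scaled 0 neutral to 100 positive control, at about 1.3% or above, every replicate too, limit read from the data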
Target sequence (Q9HCT0 whole entry, looked up): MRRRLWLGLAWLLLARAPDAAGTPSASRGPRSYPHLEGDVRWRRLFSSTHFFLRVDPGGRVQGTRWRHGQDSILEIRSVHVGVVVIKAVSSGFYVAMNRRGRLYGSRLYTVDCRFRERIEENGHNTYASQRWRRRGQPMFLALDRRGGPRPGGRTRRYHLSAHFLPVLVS
dFosB act – activators of delta FosB homodimer, primary screen, biochemical, fluorescence polarization, TAMRA-CDK5 oligo, single point; Protein FosB (Mus musculus), P13346; purified delta FosB; percent of positive-control signal above neutral wells; activation, % at 25 µM; 340,000 compounds, 0.99% hits;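 active = mean activation above about 17%, with every replicate also reaching it, limit read from the data, passing the limit was not always enough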
CDK5 p35 inh – inhibitors of human CDK5/p35 kinase, primary screen, biochemical, single concentration; Cyclin-dependent kinase 5 (Homo sapiens) + Cyclin-dependent kinase 5 activator 1 (Homo …; Recombinant CDK5/p35, ADP-Glo luminescence, 60 min; inhibition, % at 10 µM; 330,000 compounds, 0.01% hits;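 active = highest replicate inhibition of at least 50% and at least 75% of replicates reaching 50%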;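 also: plate controls were DMSO neutral control for no effect and GW8510 at 10 µM for full effect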
SIRT5 block – SIRT5 desuccinylase inhibitors, primary screen, biochemical, fluorescence imaging, single point, set 5. NAD-dependent protein deacylase sirtuin-5, mitochondrial (Homo sapiens), Q9NXA8. Purified SirT5, succinyl-peptide AMC, trypsin-coupled fluorescence. inhibition, % at 15 µM. 330,000 compounds, 1.1% hits. AID 652115, 2013; in the data active = inhibition above about 15%
Target sequence (Q9NXA8 whole entry, looked up): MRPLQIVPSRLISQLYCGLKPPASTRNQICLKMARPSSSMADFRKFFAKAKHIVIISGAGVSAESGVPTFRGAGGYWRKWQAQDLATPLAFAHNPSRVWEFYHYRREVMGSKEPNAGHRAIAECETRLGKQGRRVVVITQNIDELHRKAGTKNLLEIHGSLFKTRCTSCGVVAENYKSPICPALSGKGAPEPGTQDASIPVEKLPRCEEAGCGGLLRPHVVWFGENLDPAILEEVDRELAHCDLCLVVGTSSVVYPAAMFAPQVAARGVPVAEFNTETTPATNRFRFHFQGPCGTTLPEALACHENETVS
PglD confirm – PglD acetyltransferase inhibitors, confirmation, biochemical, DTNB absorbance, single point, cherry-picked samples; inhibition, % at 20 µM; shares compounds with PglD inh; 320 tested, under 10 active; Purified C. jejuni PglD, DTNB absorbance 412 nm;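 active = mean inhibition across replicates of at least 20% with every single replicate also at 20% or more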;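 also: initial rate of CoA release by acetyl transfer from AcCoA to the UDP-4-amino sugar; 0% = median of neutral control wells and 100% = median of positive control wells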
FGF22 binding-2 – binders of human FGF22 protein, dose response, FGF22 synaptogenesis inhibitor project, biophysical, thermal shift, cherry-pick retest; shares compounds with FGF22 binding-1; recombinant FGF22 thermal shift, SYPRO orange fluorescence; thermal shift activity, °C (ΔTm) at 38 µM; 1,000 compounds, 2% hits; AID 720646, 2013;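 active = fitted rise in melting shift crosses a set limit at or below the top valid dose tested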
SYPRO no-protein – compound-only thermal shift signal without protein, dose response, artefact control for FGF22 binder project, biochemical, cherry-picked samples, RT-PCR instrument | 1,000 compounds, 2% hits | AID 743019, 2013 | shares compounds with FGF22 binding-1 | compound-only SYPRO orange thermal shift counter-screen, no protein | AC50, µM (doses to about 38 µM);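 active = rising signal whose fitted curve reaches the 0.54 level within the top valid dose, showing a melting point, actives reach about 13 µM in these data; inactive = the rest, including activity in the opposite direction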; also: value is where the raw curve crosses a fixed level and not half-maximal
Active calls of the source: *; i = inactive; nt = no result given; ! = not active in a repeat. Rows were chosen to be rich in hits. Some 2.8% of all compounds tested hit in one or more screens of this group.

SMILES	PglD inh	PvdQ acylase	FGF22 binding-1	dFosB act	CDK5 p35 inh	SIRT5 block	PglD confirm	others
c1ccc2c(c1)oc1c(Nc3ccc(CN4CCOCC4)cc3)ncnc12	20*	-4	nt	-13	1	nt	1
c1ccc2c(c1)oc1c(NCCN3CCOCC3)ncnc12	7	-4	nt	-6	-1	nt	nt
O=C(C1CCC1)N1CC2(C1)[C@H](c1ccccc1)[C@@H](CO)N2Cc1nccs1	nt	nt	nt	nt	nt	-1	nt
COc1ccc(CN(C)CCCn2cnc3c(OCc4ccccc4)ncnc32)cc1	4	-14	0	-15	-1	-1	nt
NCc1csc(Nc2cc(Oc3ccccc3)ncn2)n1	21*	nt	0	nt	nt	0	0
CC(C)CC#Cc1ccc2c(c1)O[C@@H](CN(C)Cc1ccc(F)cc1)[C@H](C)CN([C@H](C)CO)S2(=O)=O	-6	nt	0	nt	nt	4	nt
Cc1c(C(=O)O)sc2nc(/C=C/c3cccc(O)c3)[nH]c(=O)c12	45*	-8	0	-24	0	9	79*
COc1ccc(C(CNc2ccc(S(C)(=O)=O)cc2[N+](=O)[O-])N(C)C)cc1OC (configuration not stated)	23*	-17	-1	-8	0	0	2
COc1cccc2sc3ccc(NCCC4CCCN4C)cc3c(=O)c12 (configuration not stated)	2	-8	0	4	1	-1	nt
COc1ccc(-c2n[nH]c(=S)n2N)c(OC)c1	21*	7	42	-2	2	-2	-1
Cc1nnc(N2C(=O)c3ccc(Br)cc3C2=O)s1	22*	1	0	-3	-6	0	2
CC(C)[C@@H](C)NC(=O)N(C)C[C@H]1OCc2ccccc2-c2c(n(C)c3ccccc23)C(=O)N([C@@H](C)CO)C[C@H]1C	1	nt	0	nt	nt	-1	nt
CCCS(=O)(=O)N1CCN(C2CCC(C)CC2)CC1 (configuration not stated)	-5	4	0	1	0	-3	nt
COc1cnc(-c2cccc(C(F)(F)F)c2)c(NC(=O)c2cc3ccccc3s2)n1	30*	nt	0	nt	nt	1	2
COc1cccc(C(=O)Nc2nnc(-c3ccc(F)cc3)o2)c1	0	0	0	2	0	-1	nt
COCCNC(=O)Cn1cnc2sc(C)c(S(=O)(=O)N3CCC(C)CC3)c2c1=O	nt	-8	nt	-4	0	nt	nt
COC(CNc1cc(=O)oc2ccccc12)OC	23*	-5	nt	3	1	nt	1
O=C(C[C@@H]1C[C@@H]2c3cc(NC(=O)Nc4ccccc4)ccc3O[C@@H]2[C@@H](CO)O1)NCC1CC1	0	nt	0	nt	nt	1	nt
CCOC(=O)c1sc(N(Cc2ccccc2)C(=O)CSc2ncn[nH]2)nc1C	21*	-61	nt	-29	0	nt	0
COc1ccc(S(=O)(=O)N2CCN(C(=O)C3CC3)CC2)cc1Br	42*	-8	0	-2	-8	1	-4
COc1ccccc1OCc1nc(C#N)c(NCCCn2ccnc2)o1	-6	9	0	-11	0	0	nt
O=C1CSC(c2cccc([N+](=O)[O-])c2)N1c1ccc(O)cc1 (configuration not stated)	nt	-15	0	-5	0	-1	nt
COc1ccc(S(=O)(=O)Nc2cccc3c2O[C@H](CN(C)C(=O)Nc2ccccc2)[C@@H](C)CN([C@@H](C)CO)C3=O)cc1	1	nt	0	nt	nt	1	nt
COc1ccccc1/C=C/C(=O)N1CCN(S(=O)(=O)c2cccs2)CC1	32*	-13	0	-15	-1	0	-1
Cc1cc(NC(=O)Nc2ccccc2F)ccc1Br	40*	3	0	-15	0	-9	-1
SMILES	PglD inh	PvdQ acylase	FGF22 binding-1	dFosB act	CDK5 p35 inh	SIRT5 block	PglD confirm	others
Cc1nn(-c2ccccc2)c(C)c1C(=O)OC/C(O)=C(\C#N)c1nc2ccccc2[nH]1	nt	-11	nt	-8	2	nt	nt
Cc1ccc(S(=O)(=O)Nc2cccc3c2O[C@H](CN(C)S(=O)(=O)c2ccc(C)cc2)[C@@H](C)CN([C@H](C)CO)C3=O)cc1	1	nt	0	nt	nt	-4	nt
Cc1ccc(NC(=O)Nc2ccon2)cc1Cl	0	-11	0	9	-1	3	nt
O=C(CSCCO)Nc1cccc(C(F)(F)F)c1	23*	-15	nt	0	0	nt	-1
C[C@@H]1CN([C@@H](C)CO)C(=O)c2cc(C#Cc3cccnc3)cnc2O[C@@H]1CN(C)C(=O)CN(C)C	6	nt	0	nt	nt	3	nt
CCOC(=O)c1ccccc1NC(=O)c1cccc([N+](=O)[O-])c1	nt	-16	0	-4	0	nt	nt
C[C@@H]1CN([C@@H](C)CO)C(=O)c2cc(NS(=O)(=O)c3ccccc3)ccc2O[C@H]1CN(C)Cc1ccc(-c2ccccc2)cc1	4	nt	0	nt	nt	12	nt
CC(C)NC(=O)N(C)C[C@H]1Oc2cc(C#Cc3ccc(F)cc3)ccc2S(=O)(=O)N([C@H](C)CO)C[C@H]1C	21*!	nt	0	nt	nt	7	10
Nc1cc(=O)[nH]c(=S)n1-c1cccc(C(F)(F)F)c1	44*	-1	nt	-1	0	nt	0
O=C(Nc1ccc(C(=O)N2CCOCC2)cc1)Nc1cccc(Cl)c1	25*	-19	nt	-10	1	nt	3
CCC(=O)N(NC1=NS(=O)(=O)c2ccccc21)S(=O)(=O)c1ccc(C)cc1	nt	-2	1.7*	0	-1	2	nt	FGF22 binding-2=-0.002;SYPRO no-protein=i
C[C@H](CO)N1C[C@H](C)[C@H](CN(C)C(=O)NC2CCCCC2)OCCCC[C@H](C)Oc2ccc(N(C)C)cc2C1=O	-4	nt	-1	nt	nt	3	nt
Cc1nn(-c2ccccc2)c(Cl)c1/C=C1\SC(=S)NC1=O	nt	-2	nt	-5	0	nt	nt
CC(=O)NC[C@H]1[C@H](c2ccccc2)[C@@H](CO)N1C(=O)Cc1ccncc1	0	nt	nt	nt	nt	nt	nt
O=[N+]([O-])c1ccc(O)c(-c2cc(C(F)(F)F)nc(-c3ccccc3)n2)c1	25*	-4	0	1	-1	-6	1
CN(C)c1nc(OCC(=O)NC(C)(C)C)nc(N(C)C)n1	22*	-23	nt	-6	3	nt	1

Source: PubChem BioAssay (Broad Institute)
